In the supplement of paper PMC12350171:
Structures can show the parent of a compound that is named as a salt.

test system: Haemophilus parainfluenzae; assay: growth AUC normalised to DMSO control (fraction of control); higher = less growth inhibition, active = hit call of the paper; conditions: 20 µM;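 active = AUC significantly below DMSO controls by Student t-fit with adjusted P under 0.01; inactive = not significantly reduced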
In short: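 Hemin and NAD were added to the medium for Haemophilus parainfluenzae. All pathogens, after two anaerobic passages, were inoculated at a starting OD578 of 0.01 into pre-reduced mGAM plates with 20 μM compound and 1% DMSO under breathable seals, and OD578 was read hourly for 24 h in three biological replicates. AUC of each growth curve was obtained with the trapezoidal rule up to the exponential-to-stationary transition and normalised to DMSO controls from the same plate.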

Row | Compound | growth AUC normalised to DMSO control
1 | O=C1OCCN1/N=C/c1ccc([N+](=O)[O-])o1 [Furazolidone] | 0.361 (active)
2 | Cc1ccc(C(=O)c2ccc(CC(=O)O)n2C)cc1 [Tolmetin sodium salt dihydrate] | 1.07 (inactive)
3 | CC(=O)N[C@@H](CC(C)C)C(=O)O [N-Acetyl-L-leucine] | 1.02 (inactive)
4 | Cc1ccccc1N1C(=O)c2cc(S(N)(=O)=O)c(Cl)cc2NC1C (stereo unspecified) [Metolazone] | 0.966 (inactive)
5 | CCOC(=O)O[C@]1(C(=O)COC(=O)CC)CC[C@H]2[C@@H]3CCC4=CC(=O)C=C[C@]4(C)[C@H]3[C@@H](O)C[C@@]21C [Prednicarbate] | 1.16 (inactive)
6 | O=C1CCc2cc(OCCCCc3nnnn3C3CCCCC3)ccc2N1 [Cilostazol] | 1.26 (inactive)
7 | CN(C)CCOc1ccc(/C(=C(/CCCl)c2ccccc2)c2ccccc2)cc1 [Toremifene] | 0.997 (inactive)
8 | CC1(C)S[C@@H]2[C@H](NC(=O)[C@H](N)c3ccc(O)cc3)C(=O)N2[C@H]1C(=O)O [Amoxicillin] | 0.0371 (active)
9 | CN(C)c1nc(N(C)C)nc(N(C)C)n1 [Altretamine] | 1.05 (inactive)
10 | CCCCOc1ccc(OCCCN2CCOCC2)cc1 [Pramoxine hydrochloride] | 0.936 (inactive)
11 | CN(C)CCOC(C)(c1ccccc1)c1ccccn1 (stereo unspecified) [Doxylamine succinate] | 0.989 (inactive)
